PubChem BioAssay (NCI)
Compounds without any hit were thinned out: in the full panel of roughly 83,000, 20% have a hit.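 Percent growth is the endpoint: 0 to 100 indicates growth inhibition (40 means 60% inhibition), 0 means no net growth, and negative values indicate cell death.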 Activity calls are given as the source filed them. Rule for the calls: active = growth percent below 10; inactive = the rest.

Columns and labels:
Assay in all cases: NCI-60 one-dose screen, 48 h (100 = growth as untreated, 0 = no growth, -100 = all killed)
Conditions in all cases: 10 µM unless noted
[1] = system: SK-MEL-2 melanoma
[2] = system: SN12C renal
[3] = system: UO-31 renal
[4] = system: TK-10 renal
[5] = system: ACHN renal
[6] = system: CAKI-1 renal
[7] = system: A498 renal
[8] = system: CCRF-CEM leukemia
[9] = system: MOLT-4 leukemia

Measured: growth

O=C(N/N=C/c1c(Cl)cccc1Cl)c1ccccc1Nc1ccnc(C(F)(F)F)c1
inactive: [1] 69.6% | [2] 75.7% | [3] 84.1% | [4] 95.4% | [5] 78.8% | [6] 77.6% | [7] 73.6% | [8] 81.6% | [9] 63.4%

CCCCCCCCCCCCOB(OCCCCCCCCCCCC)OCCCCCCCCCCCC
inactive: [1] 108% | [2] 95.8% | [3] 91.8% | [4] 101% | [5] 109% | [6] 104% | [7] 112% | [8] 95.3% | [9] 95.2%

c1ccc(CCn2nnc3c(Nc4ccc(N5CCOCC5)cc4)ncnc32)cc1
inactive: [1] 105% | [2] 92.1% | [3] 87.1% | [4] 121% | [5] 104% | [6] 86.3% | [7] 77.6% | [8] 71.6% | [9] 66.4%

COC(=O)C(CC(=O)c1ccc(-c2ccccc2)cc1)c1ccccc1 (stereo unspecified)
inactive: [1] 69.4% | [2] 64.2% | [3] 53.8% | [4] 68% | [5] 41.3% | [6] 44.3% | [7] 41.7% | [8] 49.4% | [9] 47.3%

CN(C)c1ncc(-c2ccc(C(F)(F)F)cc2)c(NC2CCCCCC2)n1
inactive: [1] 56.6% | [2] 45.9% | [3] 31% | [4] 65.2% | [5] 16.5% | [6] 85.5% | [7] 81.2% | [8] 45.5% | [9] 76.5%

CN(C)c1ccc(-c2ccc(-c3ccc(C(=N)N)cn3)o2)cc1
active: [1] -85.4% | [2] -85.2% | [3] -69.4% | [4] -64.7% | [5] -83.5% | [6] -72.5% | [7] -9.83% | [8] -2.2% | [9] -52.1%

O=C(CC(O)c1ccncc1)c1ccccc1 (stereo unspecified)
active: [2] -22.2% | [4] -30.8% | [5] -28.5%
inactive: [1] 57.1% | [3] 49.7% | [6] 86.2% | [7] 62.4% | [8] 99.9% | [9] 90.9%

O=C(O)Cc1ccc2c(c1)Cc1cccnc1O2
inactive: [1] 104% | [2] 100% | [3] 94% | [4] 92.5% | [5] 111% | [6] 96.9% | [7] 104% | [8] 100% | [9] 102%

COc1cc(C(=O)OCCCCCCCCCCC[P+](c2ccccc2)(c2ccccc2)c2ccccc2)ccc1O
active: [1] -32.1% | [2] -70.1% | [3] -8.76% | [4] 8.26% | [5] -1.87% | [6] -73.2% | [7] -0.743% | [8] -32.3% | [9] -50.9%

CCCCCCC[C@@H](O)CC(=O)N[C@H](CCCCN)C(=O)N[C@H](Cc1c[nH]c2ccccc12)C(=O)NC(CCCCN)C(=O)N[C@H](CC(C)C)C(=O)N[C@H](Cc1ccccc1)C(=O)N[C@H](CCCCN)C(=O)N[C@H](CCCCN)C(=O)N[C@H](CC(C)C)C(=O)N1CCCC1C(=O)N[C@H](CCCCN)C(=O)N[C@H](Cc1ccccc1)C(=O)N[C@H](CC(C)C)C(=O)N[C@H](Cc1c[nH]cn1)C(=O)N[C@H](CC(C)C)C(=O)N[C@H](C)C(=O)N[C@H](CCCCN)C(=O)N[C@H](CCCCN)C(=O)N[C@H](Cc1ccccc1)C(=O)O (stereo partly specified)
active: [1] -60.1% | [2] -40.7% | [3] -54.5% | [4] -80.4% | [5] -50.9% | [6] -70.3% | [7] -54.1% | [8] -39.6% | [9] -25.9%

CCC1CCc2nc3sc(C(=O)Nc4ccccc4C)c(N)c3cc2C1 (stereo unspecified)
inactive: [1] 21.9% | [2] 58% | [3] 37.6% | [4] 59.6% | [5] 47.4% | [6] 29.4% | [7] 33.2% | [8] 18.7% | [9] 39.7%

CCNCc1ccncc1
inactive: [1] 106% | [2] 108% | [3] 89.8% | [4] 99.5% | [5] 108% | [6] 94% | [7] 97.8% | [8] 95% | [9] 92%

O=C(O)c1cn(C2CC2)c2cc(N3CCN(S(=O)(=O)c4ccc(Cl)c(Cl)c4)CC3)c(F)cc2c1=O
active: [1] -9.56% | [5] 4.95% | [6] 3.06% | [9] 3.44%
inactive: [2] 10.4% | [3] 10% | [4] 33.2% | [7] 13.8% | [8] 16.9%

O=C(/C=C/c1ccccc1)n1c(-c2ccc(Cl)cc2)nc2ccccc21
inactive: [4] 18.6% | [9] 21.9%
active: [1] -36% | [2] -48.5% | [3] -39% | [5] -49.9% | [6] -39.4% | [7] -14.6% | [8] -23.9%

Clc1ccc([I+]c2ccc(Cl)cc2Cl)c(Cl)c1
inactive: [1] 77.4% | [2] 33.3% | [5] 29.6% | [6] 27% | [7] 69.9%
active: [3] -50.8% | [4] -82.4% | [8] -1.96% | [9] -6.5%

COc1ccc(-c2nnc(COc3ccc(NC(=O)Nc4ccc(Cl)c(C(F)(F)F)c4)cc3F)o2)cc1
inactive: [2] 21.2% | [4] 35%
active: [1] -7.3% | [3] 2.2% | [5] -23.2% | [6] 4.77% | [7] -1.59% | [8] 0.195% | [9] 2.69%

Clc1ccc(-c2nc(-c3ccco3)cn3ccnc23)cc1
active: [3] 7.06% | [5] 8.59%
inactive: [1] 100% | [2] 65.7% | [4] 11.9% | [6] 50.2% | [7] 36.8% | [8] 78.4% | [9] 80%

COc1ccc(-c2cn[nH]c2-c2cc(OC)c3c(c2)OCCO3)cc1
inactive: [2] 29.6% | [3] 50.4% | [4] 57.8% | [5] 38% | [6] 56.9% | [8] 17.4% | [9] 12%
active: [1] 9.5% | [7] -13.4%

CCc1cccc(C)c1NC(=O)c1sc2nc3c(cc2c1N)C(=O)CCC3
inactive: [1] 27.5% | [2] 51.5% | [3] 50.1% | [4] 51.5% | [5] 51.9% | [6] 45.8% | [9] 18%
active: [7] -9.18% | [8] 9.81%

N#CC1=C(N)OC2=C(C(=O)CCC2)C1c1ccco1 (stereo unspecified)
inactive: [1] 97.8% | [2] 107% | [3] 79.3% | [4] 96.4% | [5] 104% | [6] 93% | [7] 112% | [8] 107% | [9] 97.9%

Cc1cc(C)c(S(=O)(=O)N2CCN(c3cc4c(cc3F)c(=O)c(C(=O)O)cn4C3CC3)CC2)c(C)c1
inactive: [1] 90.5% | [2] 13.9% | [3] 16.1% | [4] 86.5% | [5] 51.3% | [6] 67.1% | [7] 63% | [8] 37.3% | [9] 61%

CC(C(=O)n1cc(-c2ccccc2)c(-c2ccccc2)c1)c1ccccc1 (stereo unspecified)
inactive: [1] 104% | [2] 108% | [3] 88.6% | [4] 98.8% | [5] 115% | [6] 91.6% | [7] 99.8% | [8] 103% | [9] 102%

COc1ccc(-c2nnc(COc3ccc(NS(=O)(=O)c4ccc(OC)cc4)cc3F)o2)cc1
inactive: [1] 68.2% | [2] 89.8% | [3] 51.1% | [4] 80.9% | [5] 72.1% | [6] 64.1% | [7] 59.2% | [8] 43.1% | [9] 60%

COc1cc2nc(N3CCC[C@@H](NC4=CC(=O)c5ccccc5C4=O)C3)nc(N)c2cc1OC
inactive: [1] 109% | [2] 95.9% | [3] 46% | [5] 72% | [6] 64.9% | [7] 107%
active: [4] -49.3% | [8] -20.9% | [9] -37.1%

Nc1c(C(=O)Nc2cccc(C(F)(F)F)c2)sc2nc3c(cc12)CCCCC3
active: [2] 2.78% | [3] -39.8% | [4] -16.2% | [5] -67.4% | [7] -21.8%
inactive: [1] 39.4% | [6] 16.2% | [8] 61.9% | [9] 83%

COc1cc(CNC(=O)CCSc2nc3ccccc3c(=O)n2Cc2cc(OC)c(OC)c(OC)c2)cc(OC)c1OC
active: [1] -9.25%
inactive: [2] 50.7% | [3] 47.2% | [4] 62% | [5] 48.9% | [6] 34.3% | [7] 21.7% | [8] 35.5% | [9] 18.8%

O=C1Nc2ccc(Br)cc2C1=N/C=c1\[nH]c(=O)/c(=C/c2ccc(Cl)cc2)s1
inactive: [1] 99.7% | [2] 102% | [3] 85.2% | [4] 101% | [5] 90.8% | [6] 101% | [7] 94.5% | [8] 87.9% | [9] 90.9%

CC(=O)OC[Si](C)(C)c1ccccc1
inactive: [1] 126% | [2] 99.6% | [3] 94.9% | [4] 107% | [5] 106% | [6] 92.1% | [7] 103% | [8] 108% | [9] 112%

CCn1cc(C(=O)O)c(=O)c2cc(F)c(N3CCN(S(=O)(=O)c4cccc5ccccc45)CC3)cc21
active: [1] 8.82% | [3] -19.7% | [5] -3.57% | [6] 0.945% | [7] -0.385% | [9] 8.41%
inactive: [2] 11.9% | [4] 26% | [8] 12.1%
